Source: PubChem (several laboratories)
eLon inh: inhibits E. coli Lon protease. P0A9M0. inhibition, % at 7.94 µM. AID 602123. hit rate 0.42% among 360,000. purified E. coli Lon protease, fluorescence polarization; in the data active = inhibition above about 13%, passing the limit was not always enough;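 also: 0% = enzyme with probe and DMSO and 100% = no enzyme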
C-LANA FP: inhibitors of KSHV LANA C-terminal domain DNA binding; hit rate 0.078% among 340,000; inhibition, % at 9 µM; AID 504423; MBP-C-LANA/FAM-LBS DNA binding, fluorescence polarization;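 active = highest replicate inhibition at or above 60% at 9 µM, even if other replicates fall short; inactive = all replicates below 60% inhibition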;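 also: 0% = neutral control wells and 100% = 4 µM acridine orange control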
MCL1-BIM inh: inhibitors of human MCL1 binding to BIM-BH3 peptide; Q07820; GST-MCL1 / FITC-Bim-BH3 fluorescence polarization; inhibition, % at 10.9 µM; hit rate 0.68% among 320,000; AID 2057;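 active = inhibition above the mean inhibition of all tested compounds plus 3 SD, set per campaign, cut at about 40% in these data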;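 also: 0% = DMSO wells and 100% = unlabeled Bim-BH3 peptide control; higher means more loss of mP so more displacement of Bim peptide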
GLD-1 RNA inh: GLD-1-TGE RNA interaction inhibition (C. elegans). Q17339. purified GLD-1 + fluorescein TGE RNA, fluorescence polarization. inhibition, % at 5.96 µM. hit rate 0.44% among 320,000;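 active = percent inhibition above a per-plate cutoff, the plate mean of test compounds plus 3 SD, cut at about 30% in these data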;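 also: 0% = DMSO wells with GLD-1 and probe and 100% = wells lacking GLD-1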
Target sequence (Q17339 whole entry, looked up): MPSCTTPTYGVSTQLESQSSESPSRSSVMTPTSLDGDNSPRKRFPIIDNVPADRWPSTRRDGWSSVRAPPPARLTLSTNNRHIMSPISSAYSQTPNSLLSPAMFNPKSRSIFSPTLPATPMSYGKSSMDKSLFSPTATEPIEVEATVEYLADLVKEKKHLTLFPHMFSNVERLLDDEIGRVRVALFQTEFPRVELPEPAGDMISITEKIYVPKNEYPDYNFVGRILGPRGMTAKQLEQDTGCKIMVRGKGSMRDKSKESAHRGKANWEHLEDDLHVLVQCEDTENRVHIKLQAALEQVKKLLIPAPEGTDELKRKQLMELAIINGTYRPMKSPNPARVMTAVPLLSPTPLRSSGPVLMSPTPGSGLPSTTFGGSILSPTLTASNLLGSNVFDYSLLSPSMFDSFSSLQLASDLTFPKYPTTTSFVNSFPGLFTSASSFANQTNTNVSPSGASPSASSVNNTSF
Keap1 Nrf2 FP: inhibitors of human Keap1-Nrf2 protein-protein interaction | Q14145 | Keap1 Kelch-Nrf2 peptide fluorescence polarization, 1536-well | inhibition, % at 9.4 µM | hit rate 0.15% among 340,000 | AID 504523; in the data active = inhibition above about 12%;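 also: human Keap1 Kelch domain with fluorescein labeled Nrf2 9mer peptide probe; 0% = neutral control wells and 100% = peptide positive control; higher means more block of Keap1 binding to Nrf2 peptide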
BCLXL inh: Bcl-xL (human) inhibition; hit rate 0.7% among 320,000; AID 2129; inhibition, % at 10.9 µM; GST-Bcl-xL / FITC-Bim BH3 peptide fluorescence polarization;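 active = inhibition above the mean of all tested compounds plus 3 SD, cutoff set per campaign, cut at about 30% in these data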;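 also: 0% = DMSO wells and 100% = unlabeled Bim-BH3 peptide competitor; inhibitors lower millipolarization by displacing the labeled peptide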
Target sequence (Q07817 whole entry, looked up): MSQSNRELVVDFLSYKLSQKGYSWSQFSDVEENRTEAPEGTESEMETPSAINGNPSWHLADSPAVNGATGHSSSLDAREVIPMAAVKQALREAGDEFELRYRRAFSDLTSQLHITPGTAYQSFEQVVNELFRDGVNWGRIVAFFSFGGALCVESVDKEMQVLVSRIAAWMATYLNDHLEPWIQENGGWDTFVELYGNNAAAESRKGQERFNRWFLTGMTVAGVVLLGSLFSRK
eLon confirm: confirmation of E. coli Lon protease inhibitors; inhibition, % at 7.94 µM; hit rate 31% among 1,400; purified E. coli Lon, fluorescence polarization; shares compounds with eLon inh; in the data active = inhibition above about 16%;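 also: 0% = enzyme with probe and DMSO and 100% = no enzyme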
* marks the source's active call; other numbers are inactive results; . = no result given; + = active, no number. Most compounds without a hit are left out; they make up all but 1.3% or so of the library.

SMILES	eLon inh	C-LANA FP	MCL1-BIM inh	GLD-1 RNA inh	Keap1 Nrf2 FP	BCLXL inh	eLon confirm
NC(=O)COc1ccc(-n2cnnn2)cc1	1.2	6.3	30.0	-2.5	1.5	5.8	.
O=C1ON=C(c2ccccc2)/C1=C/c1ccc(O)c(O)c1	5.2	1.3	-5.0	-6.8	-6.5	-2.6	.
Cc1cccc(NC(=O)NCc2ccc3c(c2)cc(C)n3C)c1	30.0*	-1.5	7.4	16.2	3.7	7.8	13.3
O=C1C(N2CCOCC2)=Cc2cccc3cccc1c23	185.9*	.	.	.	.	.	194.6*
O=C(NCCCN1CCCC1=O)c1ccc2c(=O)n(Cc3ccco3)c(=S)[nH]c2c1	17.5*	-0.4	5.7	-5.7	-5.6	12.8	7.6
O=C(CSc1ccc2c(c1)OCCO2)N1CCN(c2ccccc2O)CC1	20.2*	-0.8	.	.	-5.5	.	-3.5
COc1cc(/C=N/NC(=O)COc2ccc(-n3cnnn3)cc2)ccc1OCC(N)=O	21.8*	1.0	5.7	3.2	-3.8	2.3	-3.3
Cc1ccc(N(CC(=O)N2CCCC2)S(C)(=O)=O)c(C)c1	35.8*	-2.9	5.4	4.2	-3.6	0.2	6.8
Cc1cccc(C)c1OCc1cc(C(=O)N2CCC(c3ccccc3)CC2)no1	20.9*	-2.3	3.8	-0.3	-2.0	-1.4	16.8*
Cc1cc2cc(CNC(=O)c3cccc([N+](=O)[O-])c3)ccc2[nH]1	23.8*	0.3	7.0	3.0	-5.8	7.1	-9.8
CCOc1ccc(NC(=O)CCN2C(=O)C3CCCCC3C2=O)cc1OCC (stereo unspecified)	8.9	2.9	0.3	9.9	5.5	0.5	.
COc1ccc(NC2CCCCC2NS(=O)(=O)c2ccc(C)cc2)cc1 (stereo unspecified)	-7.2	0.1	11.4	-2.5	-4.1	24.5	.
O=C(N/N=C/c1coc2ccc(Cl)cc2c1=O)c1ccc(O)cc1	-0.8	0.3	.	.	-9.6	.	.
CC(=O)c1cc(-c2ccccc2)[nH]c1N1CCOCC1	63.5*	-0.8	9.5	6.4	-3.8	17.0	-0.8
CC(=O)Nc1ccc(S(=O)(=O)NCc2ccc3[nH]c(C)cc3c2)cc1	19.4*	1.4	11.0	9.4	-4.0	8.8	7.3
O=C(CSc1ccc2c(c1)OCCO2)N1CCN(c2ccccc2)CC1	-1.0	-0.7	6.8	1.6	-5.1	2.9	.
NNC(=O)CNC(=O)c1ccccc1F	53.2*	-0.2	2.8	5.0	1.2	2.0	-4.1
C[C@H](CO)N1C[C@H](C)[C@H](CN(C)C(=O)Nc2cccc(F)c2)Oc2cc(C#CC3(O)CCCC3)ccc2S1(=O)=O	12.5*	.	.	.	.	.	-2.4
O=C1C(Cl)=C(N2CCC(C(=O)O)CC2)C(=O)c2ccccc21	5.9	2.3	17.9	16.2	2.7	20.6	.
NC(=S)N/N=C/c1coc2ccc(Cl)cc2c1=O	13.1*	1.1	9.2	9.1	-4.2	1.6	23.8*
O=C(Nc1cccc(Cl)c1)Nn1cnnc1	104.0*	2.2	-1.3	0.3	-7.3	3.0	-0.9
Cc1cc2cc(CNC(=O)Nc3cccc(Cl)c3)ccc2n1C	40.2*	-0.3	9.4	15.7	-1.7	14.0	44.8*
COc1ccc(/C=C/c2cc(C(=O)O)c3ccccc3n2)cc1	+	2.9	3.4	10.1	-0.2	6.5	3.0
CCc1cccc(CC)c1NC(=O)C(CC)Sc1nc2ccncc2[nH]1 (stereo unspecified)	-0.6	0.9	-3.5	0.5	2.1	0.4	.
O=C(Nc1cccc(S(=O)(=O)N2CCCCC2)c1)c1ccc2c(=O)n3c(nc2c1)CCCCC3	25.3*	0.3	-0.6	2.8	1.8	6.5	6.0
SMILES	eLon inh	C-LANA FP	MCL1-BIM inh	GLD-1 RNA inh	Keap1 Nrf2 FP	BCLXL inh	eLon confirm
CCN(C(=O)CSc1nc(C)c(C)c(C)n1)C1CCS(=O)(=O)C1 (stereo unspecified)	1.2	-2.6	.	-5.6	-6.8	.	.
Nc1[nH]c(=O)[nH]c(=O)c1N=Cc1ccccc1	90.0*	30.4	.	.	9.1	.	53.1*
Cc1cc(NC(=O)CSCC(=O)Nc2ccc(C)c(C)c2)no1	1.6	-1.7	-2.4	2.4	0.0	-1.2	.
O=C(NCC1CCCN1S(=O)(=O)c1cccs1)C(=O)Nc1ccccc1Cl (stereo unspecified)	21.7*	0.5	9.2	-1.1	-7.6	11.2	-15.0
CC1CCN(C(=O)c2ccc(NS(=O)(=O)c3cccs3)cc2)CC1	-14.3	0.0	-7.2	-11.5	-4.8	0.6	.
CCCN1CCCc2cc(CN)ccc21	37.5*	5.1	127.0*	45.5*	2.0	107.7*	46.8*
CCN(CC)S(=O)(=O)c1ccc2nnn(OCC(=O)Nc3cccc(C#N)c3)c2c1	18.1*	-0.3	6.7	1.5	-1.3	5.0	-4.7
CCC(C)C(NC(=O)C(C)NC(=O)CNC(=O)OC(C)(C)C)C(N)=O (stereo unspecified)	-5.0	-1.5	8.1	1.6	-3.3	6.0	.
CCC(C)(C)NC(=O)C(c1cccc(OC)c1OC)N(C(=O)CCC(=O)Nc1cc(C)on1)C(C)C (stereo unspecified)	21.0*	-0.3	5.5	-1.8	-1.3	1.7	4.6
O=C(CSc1nc2ccccc2o1)c1ccccc1	52.8*	-1.0	-7.1	-2.3	5.0	-2.4	24.2*
O=C(OCCN1C(=O)c2ccccc2C1=O)c1ccc(S(=O)(=O)N2CCCCCC2)cc1	9.9	-1.5	-3.8	11.6	-5.8	0.1	.
CCCCOC(=O)C(C#N)c1nc2ccccc2nc1N1CCOCC1 (stereo unspecified)	-8.9	3.0	-5.7	4.2	-7.6	-1.4	.
O=C(Cc1cccs1)NCCn1ccc2ccccc21	18.7*	2.5	2.2	-5.9	0.9	-4.7	-4.6
Cc1cc(C(=O)CSc2nnc(-c3ccccc3)n2C)c(C)n1C	5.0	-1.1	-2.3	-1.9	-0.5	5.0	.
Cc1cc(NC(=O)/C=C\C(=O)O)c([N+](=O)[O-])cc1C	-3.7	.	3.7	1.8	-1.8	7.8	.
COC/C=C/C1=CC2=CC(=O)C(C)(OC(=O)c3cnc4ccccc4n3)C(=O)C2=CN1c1ccc(OC)cc1 (stereo unspecified)	-7.3	1.8	13.5	6.7	1.2	11.6	.
CC(OC(=O)CCCNC(=O)c1ccc(Cl)cc1)C(=O)N(C)Cc1ccccc1 (stereo unspecified)	-0.1	0.0	-4.2	-10.4	-3.1	1.4	.
O=C(Nc1ccncc1)c1cc(S(=O)(=O)N2CCCC2)ccc1Cl	21.5*	-2.0	.	3.7	-5.5	.	-5.1
Cc1cc(C(=O)CSc2nnc(-c3ccncc3)n2-c2ccccc2)c(C)n1C	18.7*	0.6	10.2	16.2	-5.0	12.0	-73.2
